What is called AC50 is the concentration at which the activity in the assay is half-maximal.

Each structure is given as a SMILES string. Active and inactive are the calls of the source. No rule for the calls is given here.

The conditions of the first assay: Ebola virus entry assay, ratio channel.
`OC(CCN1CCCCC1)(c1ccccc1)c1ccccc1`: the AC50 was 28.2 µM (active).
On the same count and under the same terms, then `CN(C)CCOC1=Cc2ccccc2Sc2ccc(Cl)cc21`, with 12.6 µM (active); and `CCN(CC)CCOc1ccc(C(O)(Cc2ccc(Cl)cc2)c2ccc(C)cc2)cc1` (stereo unspecified), with 1.78 µM (active).
On the same count and under the same terms, then `CCCCCN=C(N)N/N=C/c1c[nH]c2ccc(OC)cc12`, with 3.16 µM (active); and `C[C@@H](CN(C)C)CN1c2ccccc2Sc2ccccc21`, with 10 µM (active).
As for `CCCCc1ccc2nc(NC(=O)OC)[nH]c2c1`, the result was inactive.
Take `c1ccc2c(c1)CCc1ccccc1N2`: the outcome was inactive.
Consider `COc1ccc(CCN(C)CCCC(C#N)(c2cc(OC)c(OC)c(OC)c2)C(C)C)cc1OC` (stereo unspecified), for which the AC50 is 14.1 µM (active).
As for `CC(CC1c2ccccc2CCc2ccccc21)CN(C)C` (stereo unspecified), the AC50 was 3.98 µM (active).
The same measure, in the same setting: then `CN(C)CCN(Cc1ccc(Cl)cc1)c1ccccn1`, with 14.1 µM (active).
Regarding `CCN(CC)CCOc1ccccc1C(=O)CCc1ccccc1`, the AC50 is 14.1 µM (active).
Same read-out and setting: the same measure for `CN(C)CCOC(c1ccccc1)c1ccc(Br)cc1` (stereo unspecified): 11.2 µM (active); for `O=C1NCN(c2ccccc2)C12CCN(CCCC(c1ccc(F)cc1)c1ccc(F)cc1)CC2`: 1.26 µM (active); for `OC(CCCN1CCCCC1)(c1ccccc1)c1ccccc1`: 7.94 µM (active).
Same read-out and setting: the same measure for `CN1CCCN(C(c2ccccc2)c2ccc(Cl)cc2)CC1` (stereo unspecified): 3.16 µM (active).
On the same count and under the same terms, then `Cc1cc(C(C)(C)C)cc(C)c1CC1=NCCN1`, with 12.6 µM (active); and `O=C(Nc1ccccc1)OCC(CN1CCCCC1)OC(=O)Nc1ccccc1` (stereo unspecified), with 10 µM (active).

For another assay the following is noted: Ebola virus entry assay, reporter ratio channel; Channel type: primary.
Regarding `CCCCOc1ccc(C(=O)CCN2CCCCC2)cc1`, the concentration at half-maximal activity (AC50) is 31.6 µM (active).
Consider `OCCN1CCN(CCCN2c3ccccc3C=Cc3ccccc32)CC1`, for which the half-maximal activity concentration (AC50) is 14.1 µM (active).
The same measure, in the same setting: the same measure for `COc1cc2c(cc1OC)-c1cc(=Nc3c(C)cc(C)cc3C)n(C)c(=O)n1CC2`: 15.8 µM (active); for `CN1CCC(=C2c3ccccc3CCc3cccnc32)CC1`: 31.6 µM (active).
The same measure, in the same setting: the same measure for `COC(=O)[C@H]1[C@H]2C[C@@H]3c4[nH]c5cc(OC)ccc5c4CCN3C[C@H]2C[C@@H](OC(=O)COc2ccc(OC)cc2)[C@@H]1OC`: 25.1 µM (active).
On the same count and under the same terms, the same measure for `N/C(=N\N=C\c1ccc(Cl)cc1)N/N=C/c1ccc(Cl)cc1`: 39.8 µM (active).
With `O=C(c1ccc(F)cc1)C1CCN(CCn2c(=S)[nH]c3ccccc3c2=O)CC1`, the AC50 was 17.8 µM (active).
Same read-out and setting: the same measure for `Cc1nc2sccn2c(=O)c1CCN1CCC(=C(c2ccc(F)cc2)c2ccc(F)cc2)CC1`: 15.8 µM (active).
Consider `Cc1cc(C(C)(C)C)c(O)c(C)c1CC1=NCCN1`, for which the AC50 is 39.8 µM (active).
On the same count and under the same terms, then `CN1CCC(=C2c3ccccc3CC(=O)c3sccc32)CC1`, with 28.2 µM (active); and `CCOC(=O)N1CCC(Nc2ccc(Cl)cc2N)CC1`, with 39.8 µM (active); and `Clc1ccc(Cn2c(CN3CCCC3)nc3ccccc32)cc1`, with 22.4 µM (active).
With `O=C(O)c1cn(-c2ccc(F)cc2)c2cc(N3CCNCC3)c(F)cc2c1=O`, the result was inactive.
`Cc1ccc2c(Br)cc(Br)c(O)c2n1`: the AC50 is 39.8 µM (active).
As to `CC1=C(C)C(=O)C(C(CCCCCC(=O)O)c2ccccc2)=C(C)C1=O` (stereo unspecified), the outcome was inactive.
Take `C[C@@H](C1=C(CCN(C)C)Cc2ccccc21)c1ccccn1`: the AC50 was 10 µM (active).
Still for that read-out and setting: the same measure for `Nc1c2c(nc3ccccc13)CCCC2`: 31.6 µM (active); for `CN(C)C(=S)SC(=S)N(C)C`: 5.01 µM (active).
For `Cc1cccc(CN2CCN(C(c3ccccc3)c3ccc(Cl)cc3)CC2)c1` (stereo unspecified), the AC50 was 22.4 µM (active).
For `CCCCN(CCCC)CC(O)c1cc(Cl)cc2c1-c1ccc(Cl)cc1/C2=C/c1ccc(Cl)cc1` (stereo unspecified), the AC50 was 39.8 µM (active).
Regarding `CCCCCCCCOc1ccccc1C(=O)Nc1ccc(C(=O)OCC[N+](C)(CC)CC)cc1`, the AC50 was 2.51 µM (active).
As for `Cc1c(C(=O)NN2CCCCC2)nn(-c2ccc(Cl)cc2Cl)c1-c1ccc(Cl)cc1`, the AC50 was 11.2 µM (active).
On the same count and under the same terms, then `OC(CCN1CCCCC1)(c1ccccc1)c1ccccc1`, with 28.2 µM (active).
`CN(C)CCOC1=Cc2ccccc2Sc2ccc(Cl)cc21`: the AC50 was 12.6 µM (active).
The same measure, in the same setting: the same measure for `CCN(CC)CCOc1ccc(C(O)(Cc2ccc(Cl)cc2)c2ccc(C)cc2)cc1` (stereo unspecified): 1.78 µM (active).
Still for that read-out and setting: then `CCCCCN=C(N)N/N=C/c1c[nH]c2ccc(OC)cc12`, with 3.16 µM (active); and `C[C@@H](CN(C)C)CN1c2ccccc2Sc2ccccc21`, with 10 µM (active).
For `CCCCc1ccc2nc(NC(=O)OC)[nH]c2c1`, the outcome was inactive.
Same read-out and setting: the same measure for `c1ccc2c(c1)CCc1ccccc1N2`: “inactive”.

The values above are taken from PubChem BioAssay (NCATS).
